About 83,000 compounds went through this panel and 20% of them were active in at least one assay; those are over-represented in the sample as a whole.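 Cell lines were cultured in 96-well plates, exposed to a single compound concentration, and assessed for percent growth 48 hours later.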 Unmarked numbers belong to inactive results. Activity calls are given as the source filed them. Rule for the calls: active = growth percent below 10; inactive = the rest.

Among the test systems are T-47D breast; BT-549 breast; MDA-MB-435 melanoma; SW-620 colon; MCF7 breast; HCT-116 colon; HCC-2998 colon; KM12 colon.
Experiment in all cases: NCI-60 one-dose screen, 48 h (100 = growth as untreated, 0 = no growth, -100 = all killed)
What all share (details): 10 µM unless noted

`CCOc1cc(CNc2ccc(N3CCOCC3)c(C(=O)O)c2)ccc1OC`: the growth in the experiment on T-47D breast is 103%; in the experiment with BT-549 breast, 108%; with MDA-MB-435 melanoma, 104%; with SW-620 colon, 98.5%; in the experiment with MCF7 breast, 82.2%; with HCT-116 colon, 119%. The growth in the experiment on HCC-2998 colon was 99.9%; with KM12 colon, 100%.
Turning to `BrC(Br)(Br)c1cnc2ccccc2n1`, the growth with T-47D breast was -49.3% (active); with BT-549 breast, 74.4%; in the experiment on MDA-MB-435 melanoma, 36.5%; in the experiment on SW-620 colon it was -65% (active); with MCF7 breast, 25.8%; in the experiment with HCT-116 colon, -40.3% (active). The values for the growth in the experiment with HCC-2998 colon and in the experiment with KM12 colon were 43.8% and 42.7%, respectively.
As to `N/C(=N\N=C\c1cc2ccccc2[nH]1)N/N=C/c1cc2ccccc2[nH]1`, the growth with T-47D breast is 88.8%; in the experiment with BT-549 breast, 98.7%; in the experiment on MDA-MB-435 melanoma, 104%; in the experiment with SW-620 colon, 101%; in the experiment on MCF7 breast it was 69.8%; in the experiment on HCT-116 colon, 86.8%. Moreover, the figures for the growth with HCC-2998 colon and in the experiment on KM12 colon were 99.6% and 97.6%, respectively.
Consider `CCn1ccnc1C(=O)/C=C/c1ccc(CC(=O)Nc2ccc(F)cc2)cc1`, for which the growth with T-47D breast was 24.5%; in the experiment with BT-549 breast, 4.63% (active); with MDA-MB-435 melanoma it was 20%; in the experiment on SW-620 colon, 6.04% (active); with MCF7 breast it was 25.2%; in the experiment with HCT-116 colon it was 1.33% (active). Moreover, the growth was 78.8% in the experiment with HCC-2998 colon and -14.3% (active) in the experiment with KM12 colon.
Regarding `c1cnc2nc3c(cc2c1)oc1ccccc13`, the growth in the experiment on T-47D breast is 100%; in the experiment with BT-549 breast it was 98.8%; with MDA-MB-435 melanoma, 103%; in the experiment with SW-620 colon, 99.4%; with MCF7 breast it was 86.6%; with HCT-116 colon, 101%. Moreover, the figures for the growth in the experiment on HCC-2998 colon and with KM12 colon were 100% and 98.2%, respectively.
Regarding `Cn1c(=O)c2[nH]c(CCCc3nc4c([nH]3)c(=O)n(C)c(=O)n4C)nc2n(C)c1=O`, the growth in the experiment with T-47D breast was 96.4%; with BT-549 breast, 121%; with MDA-MB-435 melanoma it was 111%; with SW-620 colon, 112%; in the experiment on MCF7 breast it was 92.8%; in the experiment with HCT-116 colon, 108%. Besides, the growth with HCC-2998 colon is 112%; in the experiment on KM12 colon, 118%.
Regarding `COc1ccc(NC(=O)c2sc3nc(C)c(C(=O)c4ccc(OC)cc4)cc3c2N)cc1`, the growth in the experiment with T-47D breast is 59.6%; with BT-549 breast it was 49.1%; in the experiment on MDA-MB-435 melanoma, -26.2% (active); in the experiment on SW-620 colon it was 34.9%; in the experiment on MCF7 breast, 25.3%; in the experiment on HCT-116 colon, 21.8%. Also, the growth in the experiment with HCC-2998 colon is 89.4%; with KM12 colon, 46.9%.
For `CC(=O)OCCCCCNc1ccccc1`, the growth in the experiment with T-47D breast was 103%; in the experiment on BT-549 breast, 102%; in the experiment with MDA-MB-435 melanoma, 111%; with SW-620 colon, 101%; with MCF7 breast, 109%; in the experiment with HCT-116 colon it was 113%. Moreover, the growth is 107% in the experiment on HCC-2998 colon and 94.6% in the experiment with KM12 colon.
As to `NNC(=O)/C(=C\c1ccc([N+](=O)[O-])cc1)CC(=O)c1ccc(Cl)c(Cl)c1`, the growth with T-47D breast was 77.1%; with BT-549 breast, 110%; in the experiment with MDA-MB-435 melanoma it was 96.9%; with SW-620 colon, 86%; with MCF7 breast, 73.8%; in the experiment on HCT-116 colon, 88.9%. The growth is 93.5% with HCC-2998 colon and 95.2% with KM12 colon.
With `O=C(CN1CCOCC1)Nc1ccc2ncnc(Nc3ccc(Oc4cccc(C(F)(F)F)c4)c(Cl)c3)c2c1`, the growth in the experiment on T-47D breast was 19.5%; with BT-549 breast it was 70.1%; in the experiment on MDA-MB-435 melanoma, 65.5%; in the experiment on SW-620 colon it was 82.2%; with MCF7 breast, 34.2%; in the experiment on HCT-116 colon it was 45.1%. Further, the growth with HCC-2998 colon is 87.1%; in the experiment with KM12 colon, 74.2%.
Consider `CC1(C)CCCN1CCCN1c2ccccc2Sc2ccc(Cl)cc21`, for which the growth in the experiment with T-47D breast was 68.5%; in the experiment on BT-549 breast, 56.3%; in the experiment with MDA-MB-435 melanoma, 51.5%; in the experiment with SW-620 colon, 79.9%; with MCF7 breast, 45.3%; with HCT-116 colon, 33.3%. Besides, the growth with HCC-2998 colon is 56.7%; with KM12 colon, 56.1%.
As for `COc1ccc(C2CC(n3nnnc3-c3ccccc3)=NN2)cc1` (stereo not drawn), the growth with T-47D breast is 46.3%; with BT-549 breast, 81.4%; in the experiment with MDA-MB-435 melanoma, 50.1%; with SW-620 colon, 50.6%; with MCF7 breast it was 62%; with HCT-116 colon, 50.7%. Further, the results for the growth in the experiment with HCC-2998 colon and in the experiment with KM12 colon were 72.3% and 49.3%, respectively.
Turning to `O=C1Nc2c(ccc(Cl)c2Cl)/C1=C/c1ccc(O)cc1`, the growth was 61.2% in the experiment with T-47D breast; 82.3% with BT-549 breast; 101% in the experiment with MDA-MB-435 melanoma; 79.1% with SW-620 colon; 54.1% with MCF7 breast; 72.6% with HCT-116 colon. Moreover, the growth with HCC-2998 colon was 80.5%; with KM12 colon, 85.9%.
With `O=S(=O)(NCCNc1nccc(-c2c(-c3ccc(F)c(O)c3)nc3sccn23)n1)c1ccccc1`, the growth is 68.8% in the experiment on T-47D breast; 114% in the experiment with BT-549 breast; 34.1% in the experiment on MDA-MB-435 melanoma; 70.4% in the experiment on SW-620 colon; 76.1% in the experiment on MCF7 breast; 34.3% with HCT-116 colon. In addition, the growth in the experiment on HCC-2998 colon is 95%; with KM12 colon it was 71.2%.
Take `COc1ccc(-c2nc3sccn3c2/C=C/C(=O)c2cc(OC)c(OC)c(OC)c2)cc1`: the growth in the experiment on T-47D breast was 30.5%; with BT-549 breast, 46.9%; in the experiment on MDA-MB-435 melanoma, 29.8%; in the experiment with SW-620 colon, 72.5%; in the experiment on MCF7 breast, 17.2%; in the experiment on HCT-116 colon, 42%. Moreover, the growth was 71.2% in the experiment with HCC-2998 colon and 35.8% with KM12 colon.
On to `COc1ccc(C(=O)/C=C/c2c(OC)cc(OC)cc2OC)c(OC)c1`, for which the growth with T-47D breast was 19%; in the experiment with BT-549 breast it was 12.3%; in the experiment with MDA-MB-435 melanoma, -20.2% (active); in the experiment on SW-620 colon, 16.6%; in the experiment with MCF7 breast it was 21.4%; in the experiment with HCT-116 colon it was 18.2%. The growth in the experiment on HCC-2998 colon is 41.7%; in the experiment with KM12 colon, 15.6%.

The values above are taken from PubChem BioAssay (NCI).
